GALK inh – galactokinase (human) inhibition | Potency, µM (doses to about 57.5 µM), inactives show at the top dose activity change, negative = inhibition, most hits filed as inhibitors | AID 1868 | P51570 | Purified GALK, Kinase-Glo residual ATP luminescence | 270,000 compounds, 0.007% hits; further: potency means the concentration at half of the fitted maximal effect
Target sequence (P51570 whole entry, looked up): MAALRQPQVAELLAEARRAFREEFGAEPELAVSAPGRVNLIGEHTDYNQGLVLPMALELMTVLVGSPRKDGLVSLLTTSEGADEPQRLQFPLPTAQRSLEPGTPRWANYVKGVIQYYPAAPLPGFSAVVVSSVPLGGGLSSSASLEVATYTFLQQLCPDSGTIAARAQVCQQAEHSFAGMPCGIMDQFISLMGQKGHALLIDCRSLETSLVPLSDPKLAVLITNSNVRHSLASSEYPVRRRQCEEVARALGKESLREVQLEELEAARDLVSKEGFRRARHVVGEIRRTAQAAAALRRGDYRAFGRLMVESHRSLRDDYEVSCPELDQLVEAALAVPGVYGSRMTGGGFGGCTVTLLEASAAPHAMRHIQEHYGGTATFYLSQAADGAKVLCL
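Luminescence from leftover ATP (Ultra-Glo luciferase/luciferin) served as read-out after a 1 h room-temperature reaction of 5 nM GALK with 35 uM ATP and 100 uM galactose.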
Coupling enz – counter-screen for Giardia aldolase inhibitors: coupling enzyme system. coupling enzyme system counterscreen, AmpLite Red fluorescence. activity change, negative = inhibition, % at 58.2 µM, hits read low. AID 2472. 290,000 compounds, 0.67% hits; in the data active means activity change below about -30%
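First, compound is pin-transferred into glyceraldehyde-3-phosphate coupling-enzyme reagent at 57.5 uM final and held 10 min at RT. Next, substrate, coupling system and AmpLite Red are added. After 20 min RT, fluorescence (525/598 nm) is read.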
USP1 inh – inhibitors of human USP1/UAF1 deubiquitinase; recombinant USP1/UAF1, Ub-Rhodamine cleavage fluorescence; Potency, µM (highest dose often 57.1 µM), inactives show top-dose activity change, negative = inhibition, hits mostly inhibitors; 390,000 compounds, 0.23% hits; further: potency means the concentration at half of the fitted maximal effect; nearly all actives have a fitted effect of over 60% in size
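1 nM enzyme complex + cpd, 15 min RT; start with Ub-Rho 150nM final; kinetic fluorescence ex 480/em 540, 6 reads q60 s. Buffer 50mM HEPES pH 7.8, 0.5mM EDTA, 0.1 mg/ml BSA, 1mM TCEP, 0.01% Tween-20.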
VDR inh – blocks the human vitamin D receptor; P11473; VDR-SRC2-3 peptide fluorescence polarization, 2 h; Potency, µM, inactives show max response, negative = inhibition, most hits filed as inhibitors; 400,000 compounds, 0.93% hits; further: potency means the concentration at half of the fitted maximal effect
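Reagent solutions, kept cold and dark, are dispensed first; compounds are then pinned in at 23 nl, plates briefly spun, and incubated 2 h at ambient temperature. Inhibition of VDR–SRC2-3 peptide binding is read by fluorescence polarization.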
PLK1 PBD inh – blocks phosphopeptide binding to human PLK1 polo-box domain | Plk1 PBD binding of FITC phosphopeptide, fluorescence polarization | AID 720504 | P53350 | Potency, µM, without a hit: max response, negative = inhibition, usual class: inhibitors | 360,000 compounds, 2.8% hits; further: potency means the concentration at half of the fitted maximal effect; series mostly up to about 57 µM; nearly all actives have a fitted effect of over 65% in size
USP2a block – USP2a (human) protease inhibition. O75604. USP2 core, Ub-CHOP2 coupled fluorogenic reporter, 485/531. Potency, µM (top dose mostly 38.3 µM), without a hit: at the highest dose activity change, negative = inhibition, actives largely listed as inhibitors. 330,000 compounds, 0.01% hits;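 further: potency means the concentration at half of the fitted maximal effect; plate controls were DMSO wells for no effect and full inhibition by NEM control for full effect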
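Cell-free coupled assay: 10nM USP2 core preincubated 30min RT with compound in Tris-HCl pH 8.0/CaCl2/CHAPS buffer, then 25nM Ub-CHOP2 and 25nM reporter substrate; fluorescence (Ex 485/Em 531) read after 60min RT, normalized to NEM inhibition, concentration-response curves fitted.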
* marks the source's active call; other numbers are inactive results; ? = inconclusive; · = no result shown; ! = not confirmed by another sample. The list is not random: actives were taken first. Their share in the collection is about 3.2%. Unless noted, the call rests on the fitted dose curve; in most records, active means well fitted curve in the direction sought with a large enough effect; inconclusive means small, poorly fitted or top-dose-only effect, or another doubt; inactive means no such curve, though single readings can be large; an effect the other way counts as inactive or inconclusive. Unless noted, on the % scale 0 is the no-effect control and ±100 the full control effect.

SMILES	GALK inh	Coupling enz	USP1 inh	VDR inh	PLK1 PBD inh	USP2a block
CC(Cc1cccs1)NC(=S)Nc1ccc(Cl)cc1 (stereo unspecified)	3%	3	-7%	3%	-14%	0%
COc1ccc(N2CCN(C(=O)c3cccc(S(=O)(=O)N4CCOCC4)c3)CC2)cc1	·	·	-11%	12%	2%	1%
COC(=O)C1=C(C(=O)OC)C(c2cc(Br)ccc2O)c2sc(=O)[nH]c2S1 (stereo unspecified)	0%	-4	-25%	?	3µM*	1%
O=C1c2ccccc2C(=O)C12OC2c1cccc2ccccc12 (stereo unspecified)	?	-58*	14µM*	13µM*	?	1%
CCOC(=O)c1sc(NC(=O)CSc2nnc(Cc3ccccc3)o2)c(C(=O)OCC)c1C	3%	0	-8%	5%	6%	0%
O=C(COc1c(Cl)cccc1Cl)NN1C(=O)CSC1=S	6%	5	-20%	-10%	19µM*	1%
S=P(N1CC1)(N1CC1)N1CC1	·	1	-26%	89µM*!	?	-1%
COc1ccc(NC(=O)CSc2nnc(-c3ccccc3C)n2N)cc1	4%	3	-15%	?	21µM*	3%
Cc1nc2ncnn2c(C)c1CCC(=O)NC(C)CCc1ccco1 (stereo unspecified)	-1%	2	-6%	11%	-8%	0%
O=C(O)c1cnn(-c2nc(-c3ccc(Cl)c(Cl)c3)cs2)c1C(F)(F)F	-1%	15	-27%	?	27µM*	3%
CCOc1cc(C2C3=C(CC(C)(C)CC3=O)OC3=C2C(=O)CC(C)(C)C3)cc([N+](=O)[O-])c1O	0%	0	?	5%	34µM*	2%
Cc1oc(/N=C/c2cccc3ccccc23)c(C#N)c1C	3%	-20	-20%	?	24µM*	6%
Cc1cnc(CNc2cc(-c3ccoc3)ncn2)cn1	·	-10	·	45µM*	·	·
COc1ccc(NC(=O)CSc2ccc3c4c(cccc24)C(=O)c2ccccc2-3)cc1	1%	2	25µM*	-3%	?	7%
COc1ccc(/C=C/C(=O)c2ccc([N+](=O)[O-])o2)cc1	·	·	-12%	-16%	-21%	0%
COC(=O)N(C)C[C@H]1OCc2cnnn2CCCC(=O)N([C@H](C)CO)C[C@H]1C	·	·	-20%	·	5%	·
Cc1cccc(NC(=O)C(NS(=O)(=O)c2ccc3c(c2)CCC(=O)N3)c2ccccc2)n1 (stereo unspecified)	-1%	-1	-2%	-7%	13µM*	-1%
CCS(=O)(=O)Nc1cccc(C2=NN(S(=O)(=O)c3ccccc3)C(c3ccco3)C2)c1 (stereo unspecified)	-1%	-4	-9%	30%	-7%	3%
N#C/C(=C/c1ccc(O)c(O)c1)c1nc2ccccc2[nH]1	-5%	-5	-10%	5%	20%	11%
O=C(c1cc(-c2ccc(Cl)cc2)on1)N1CCCCCC1	-2%	-1	-19%	?	27µM*	1%
CS(=O)(=O)c1ccc(C(=O)NC(Cc2ccccc2)c2ccccc2)cc1 (stereo unspecified)	0%	0	-9%	4%	-3%	1%
CCOc1ccc(C(=O)Nc2ccc(CN3CCOCC3)cc2)cc1Br	2%	1	-9%	-10%	30µM*	-1%
O=C(Nc1ccc(F)cc1F)c1cccnc1	0%	1	-13%	-20%	27µM*	3%
COC(=O)CCSc1cc(NCCCOC(C)=O)c([N+](=O)[O-])c2nonc12	·	·	·	-27%	·	·
CCc1ccc(S(=O)(=O)/N=C2\C=C(Nc3ccc(C(=O)O)cc3)C(=O)c3ccccc32)cc1	?	-48*	18µM*	4%	-17%	-7%
SMILES	GALK inh	Coupling enz	USP1 inh	VDR inh	PLK1 PBD inh	USP2a block
COc1ccc(C(=O)/C=C/c2cccc(OCc3ccccc3)c2)cc1CSCC(=O)O	-2%	13	-24%	13µM*	21µM*	0%
CC(C)CC(=O)Nc1nnc(SCC(=O)NCC2CCCO2)s1 (stereo unspecified)	-4%	4	-14%	-3%	0%	1%
Cc1nnc(NC(=O)c2c(-c3ccccc3)noc2C)s1	-1%	5	-14%	20%	-6%	0%
Cc1ccc(Sc2ccc(/C=C3/C(=O)NN(c4ccccc4)C3=O)o2)cc1	-19%	2	-16%	?	6µM*	-1%
O=C1C=C(N2CCOCC2)c2ccccc2C1=O	13µM*	-66*	3.2µM*	?	-18%	2%
CC(=O)c1ccc(OCC(=O)N2CCCC2c2ccc3c(c2)OCCCO3)cc1 (stereo unspecified)	·	·	-18%	-14%	-1%	1%
CC(=O)N1C(=O)C2(C(C#N)=C(N)Oc3c2c(C)nn3-c2ccccc2)c2ccccc21 (stereo unspecified)	1%	-27	-14%	1%	-12%	1%
COc1ccc(C(=O)/C=C2/C(=O)Nc3ccccc32)cc1	10%	0	-16%	?	-13%	-1%
Cc1c(Cl)c([N+](=O)[O-])nn1CCCC(=O)Nc1sc2c(c1C(N)=O)CCC(C)C2 (stereo unspecified)	-3%	4	2%	-4%	-8%	2%
O=C(O)COc1ccccc1/C=C1\SC(=S)N(NC(=O)c2ccccc2O)C1=O	·	·	?	-23%	-24%	0%
O=C(O)/C=C/C(=O)Nc1ccc(C2(c3ccc(NC(=O)/C=C/C(=O)O)cc3)c3ccccc3-c3ccccc32)cc1	-3%	23	-18%	25µM*	30µM*	-11%
COc1ccc(OCc2cc(C(=O)N(C)CCC3CCOCC3)no2)c(Cl)c1	0%	·	-2%	?	27µM*	0%
COCC(=O)N1CCC[C@@]2(CCN(c3ccccn3)C2)C1	·	-1	·	1%	·	·
CCOC(=O)c1cc(-c2csc(COc3ccccc3)n2)on1	-2%	-1	-21%	-12%	6%	2%
COC(CN(C)C(=O)C1CCC(CNS(=O)(=O)c2ccc(C)cc2)CC1)OC (stereo unspecified)	2%	0	-23%	-13%	21µM*	6%
COC(=O)CCC(=O)OC1(C)C(=O)C2=CN(Cc3ccc(OC)cc3)C(c3ccc(OC)cc3)=CC2=C(Br)C1=O (stereo unspecified)	·	-3	-22%	?	?	·
c1ccc(CN(Cc2ccco2)C(c2ccncc2)c2nnnn2C2CCCC2)cc1 (stereo unspecified)	0%	-26	?	28µM*	?	0%
COc1cc(C)c(C(=O)Oc2cc(C)c(C(=O)O)c(O)c2C)c(OC)c1C	-2%	-1	0%	?	38µM*	0%
CC12CCC3C(CCC4CC(O)CCC43C)C1CC=C2c1ccccc1 (stereo unspecified)	·	-1	·	14%	·	·
Cc1ccc(NC(=S)Nn2cnnc2)cc1	0%	1	-20%	-18%	11µM*	-16%
CCOC(=O)c1c(C)sc(-c2c(-c3cc(C)ccc3C)[nH]c3c2c(=O)[nH]c(=O)n3C)c1O	·	·	25µM*	11%	·	·

High-throughput results (PubChem)
